Most compounds without a hit are left out; they make up all but 4% or so of the library.
Gli-Sufu block: blocks Gli-Sufu signaling in a luciferase reporter; Sufu-KO-LIGHT fibroblasts, Gli luciferase reporter luminescence; inhibition, % at 5 µM; 340,000 compounds, 0.74% hits; AID 588413;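 active means inhibition above about 55%, limit read from the data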
Beta apoptosis: blocks beta cell apoptosis; 300,000 compounds, 0.8% hits; INS-1E cytokine-induced death, ATP luminescence, 48 h; percent of positive-control rescue, neutral wells zero; AID 435005; protection from apoptosis, % (no concentration beside the values);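 active means Every replicate reaches about 75%, or at least half do and their mean reaches it too, limit read from the data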;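 further: higher means more ATP so stronger rescue from cytokine killing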
PAX8 inh HTS: lowers PAX8-driven luciferase in RMG-I cells | RMG-I TPO-luciferase reporter, SteadyGlo, 24 h | inhibition, % at 12.6 µM | 360,000 compounds, 1.2% hits | AID 652154;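 active means mean replicate inhibition at least 60% with every replicate also reaching 60%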;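 further: luciferase light reporting Pax8 driven TPO promoter activity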
CSC inhib: cancer stem cell inhibition | cancer stem cell-like cells viability, luminescence | inhibition, % at 7.5 µM | 300,000 compounds, 1.1% hits | AID 2717; in the data active means inhibition above about 75%; tested in HMLE shEcad cells
Mdm2-MdmX inh: human Mdm2/MdmX binding inhibition | O15151+Q00987 | SaOS-2 split-luciferase Mdm2/MdmX complementation, luminescence | inhibition, % at 8 µM | 330,000 compounds, 3% hits | AID 485346;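 active means inhibition of at least 50% at 8 µM in the primary screen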
Target sequence (O15151 whole entry, looked up): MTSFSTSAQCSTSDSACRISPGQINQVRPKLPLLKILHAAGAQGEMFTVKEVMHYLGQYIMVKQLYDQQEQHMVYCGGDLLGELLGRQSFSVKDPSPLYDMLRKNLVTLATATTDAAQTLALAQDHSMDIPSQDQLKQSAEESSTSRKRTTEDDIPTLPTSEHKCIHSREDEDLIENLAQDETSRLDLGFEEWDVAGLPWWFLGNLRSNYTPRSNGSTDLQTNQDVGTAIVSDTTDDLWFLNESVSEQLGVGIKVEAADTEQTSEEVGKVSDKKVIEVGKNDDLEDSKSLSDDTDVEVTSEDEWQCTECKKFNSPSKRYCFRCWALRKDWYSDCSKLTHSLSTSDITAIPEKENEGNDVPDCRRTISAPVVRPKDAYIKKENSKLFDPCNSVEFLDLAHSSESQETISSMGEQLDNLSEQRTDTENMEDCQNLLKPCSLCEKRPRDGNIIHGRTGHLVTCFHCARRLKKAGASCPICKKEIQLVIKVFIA
Target sequence (Q00987 whole entry, looked up): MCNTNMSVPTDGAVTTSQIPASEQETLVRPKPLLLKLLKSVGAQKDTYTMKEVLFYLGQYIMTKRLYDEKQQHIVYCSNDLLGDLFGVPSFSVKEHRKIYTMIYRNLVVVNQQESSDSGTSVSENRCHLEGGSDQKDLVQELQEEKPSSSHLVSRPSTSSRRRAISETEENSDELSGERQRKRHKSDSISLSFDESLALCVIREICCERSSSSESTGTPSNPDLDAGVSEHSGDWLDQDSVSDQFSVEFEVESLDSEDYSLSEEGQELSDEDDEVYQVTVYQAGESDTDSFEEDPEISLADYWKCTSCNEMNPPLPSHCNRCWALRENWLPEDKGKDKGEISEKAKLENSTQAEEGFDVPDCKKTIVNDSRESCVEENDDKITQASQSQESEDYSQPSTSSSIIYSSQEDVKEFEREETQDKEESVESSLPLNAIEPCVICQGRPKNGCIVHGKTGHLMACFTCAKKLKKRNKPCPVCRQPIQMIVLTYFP
Shn3 inh set2: Schnurri-3 reporter inhibition in Clone20 osteoblasts; inhibition, % at 12.5 µM; AID 588674; 360,000 compounds, 0.52% hits; Clone20 osteoblast Shn3 3'UTR firefly luciferase, 24 h;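 active means mean inhibition of at least 75% with every replicate also reaching 75%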
Mdm2-MdmX conf: confirmation of human Mdm2/MdmX interaction inhibitors. shares compounds with Mdm2-MdmX inh. Mdm2-MdmX binding, luminescent assay. inhibition, % at 8 µM. 10,000 compounds, 55% hits. AID 489028; in the data active means inhibition above about 40%
FLuc counter: inhibits full-length luciferase, flagging false Mdm2/MdmX hits | shares compounds with Mdm2-MdmX inh | SaOS-2 full-length luciferase counterscreen, luminescence | inhibition, % at 8 µM | 6,200 compounds, 77% hits | AID 504607;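 active means mean inhibition at 8 µM reaching about 37%, which flags the compound as non-specific, limit read from the data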;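 further: p53-null SaOS-2 cells with luciferase driven by a doxycycline-inducible promoter; compound on cells about two nights before reading with doxycycline added after day one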
A number is an active result.

`COc1ccc(NC(=O)Cn2nnc(-c3ccccc3NC(=O)c3ccco3)n2)cc1` gave Gli-Sufu block inactive, Beta apoptosis inactive, CSC inhib inactive, Mdm2-MdmX inh 55, Shn3 inh set2 inactive, Mdm2-MdmX conf 56 and FLuc counter inactive.
C[C@@H]1CCCCO[C@@H](CN(C)S(=O)(=O)c2ccc(F)cc2)[C@H](C)CN([C@@H](C)CO)C(=O)c2cc(NC(=O)CCCN(C)C)ccc2O1 was read as PAX8 inh HTS inactive.
Screening C[C@H](CO)N1C[C@H](C)[C@H](CN(C)Cc2ccc(-c3ccccc3)cc2)Oc2c(NC(=O)c3ccc(-c4nccs4)cc3)cccc2C1=O returned PAX8 inh HTS inactive.
For O=C(N/N=C/c1ccc([N+](=O)[O-])s1)c1cccc(Br)c1 the results were Gli-Sufu block inactive, Beta apoptosis inactive, CSC inhib inactive, Mdm2-MdmX inh 76.8, Shn3 inh set2 inactive, Mdm2-MdmX conf 68.1 and FLuc counter 37.5.
For C/C=C/c1ccc(C2[C@H]3CNC[C@@H]2N3S(=O)(=O)c2c(C)noc2C)cc1 (stereo partly specified) the results were PAX8 inh HTS inactive.
CNC(=O)C[C@H]1CC[C@@H]2[C@H](COc3ccc(NC(=O)Cc4cccs4)cc3C(=O)N2C)O1 was read as PAX8 inh HTS inactive.
Screening O=C(Nc1cccc(C(F)(F)F)c1)Nc1ccc(N2CCCC2)c(S(=O)(=O)Nc2ccccc2Cl)c1 returned Gli-Sufu block inactive, Beta apoptosis 103, PAX8 inh HTS 90, CSC inhib 78, Mdm2-MdmX inh 99, Shn3 inh set2 92, Mdm2-MdmX conf 97 and FLuc counter 57.
`COc1cccc2[nH]c3c(N4CCCCC4)ncnc3c12` gave Gli-Sufu block inactive, Beta apoptosis inactive, CSC inhib inactive, Mdm2-MdmX inh inactive and Shn3 inh set2 inactive.
`CC1CC(C)CN(C(=O)c2cc3ccccc3o2)C1` (stereo unspecified) gave Gli-Sufu block inactive, Beta apoptosis inactive, PAX8 inh HTS inactive, CSC inhib inactive, Mdm2-MdmX inh inactive and Shn3 inh set2 inactive.
Screening COCCn1c(SC(C)C(=O)Nc2ncc(Cl)cc2Cl)nc2ccccc21 (stereo unspecified) returned Gli-Sufu block inactive, Beta apoptosis inactive, CSC inhib inactive, Mdm2-MdmX inh 67, Shn3 inh set2 inactive, Mdm2-MdmX conf 50 and FLuc counter 58.
`CCOC(=O)C1CCN(C(=O)c2ccc(OCC(=O)Nc3cccc(C(F)(F)F)c3)cc2)CC1` gave Gli-Sufu block inactive, Beta apoptosis inactive, PAX8 inh HTS inactive, CSC inhib inactive, Mdm2-MdmX inh inactive and Shn3 inh set2 inactive.
`CCCNC(=O)[C@@H]1[C@@H](CO)[C@@H]2Cn3c(ccc(/C=C/c4ccccc4)c3=O)[C@H]1N2C(=O)c1ccncc1` gave PAX8 inh HTS inactive.
Screening CCN(CC)CCOC(=O)c1ccc(NC(=O)c2cn(-c3ccccc3)nc2-c2cccs2)cc1 returned Gli-Sufu block inactive, PAX8 inh HTS inactive, Mdm2-MdmX inh 50, Shn3 inh set2 inactive, Mdm2-MdmX conf inactive and FLuc counter 101.
For Cc1ccc(S(=O)(=O)Nc2ccc3c(c2)C(=O)N([C@@H](C)CO)C[C@H](C)[C@H](CN(C)C(=O)Nc2c(C)noc2C)OCCCC[C@@H](C)O3)cc1 the results were PAX8 inh HTS inactive.
O=C1N/C(=C/c2ccc(Br)s2)C(=O)N1c1ccccc1 was read as Gli-Sufu block inactive, Beta apoptosis inactive, PAX8 inh HTS inactive, CSC inhib inactive, Mdm2-MdmX inh 51, Shn3 inh set2 inactive and Mdm2-MdmX conf inactive.
For Cc1cc(-n2c(C)cc(C(=O)CSc3nncn3C(C)C)c2C)no1 the results were Gli-Sufu block inactive, Beta apoptosis inactive, PAX8 inh HTS inactive, CSC inhib inactive, Mdm2-MdmX inh inactive and Shn3 inh set2 inactive.
For CN(c1ccccc1)S(=O)(=O)c1ccc(NC(=O)c2nc(S(C)(=O)=O)ncc2Cl)cc1 the results were Gli-Sufu block inactive, Beta apoptosis 99, PAX8 inh HTS 133, CSC inhib inactive, Mdm2-MdmX inh 98, Shn3 inh set2 99, Mdm2-MdmX conf 100 and FLuc counter 51.
O=[N+]([O-])c1ccc(Cl)c(CN2CCN(c3ncccn3)CC2)c1 was read as Gli-Sufu block inactive, Beta apoptosis inactive, PAX8 inh HTS inactive, CSC inhib inactive, Mdm2-MdmX inh inactive and Shn3 inh set2 inactive.
CCOC(=O)N1CCN(C(=O)C(C)N(c2ccc(Oc3ccccc3)cc2)S(C)(=O)=O)CC1 (stereo unspecified) was read as Gli-Sufu block inactive, Beta apoptosis inactive, CSC inhib inactive, Mdm2-MdmX inh inactive and Shn3 inh set2 inactive.
`Nc1ncnc(N2CCc3ccccc32)c1[N+](=O)[O-]` gave Gli-Sufu block inactive, Beta apoptosis inactive, PAX8 inh HTS inactive, CSC inhib inactive, Mdm2-MdmX inh 82, Shn3 inh set2 inactive, Mdm2-MdmX conf 85 and FLuc counter 52.
O=C(/C=C\c1cn(-c2ccccc2)nc1-c1ccccc1)Nc1nccs1 was read as Gli-Sufu block inactive, Beta apoptosis inactive, PAX8 inh HTS inactive, CSC inhib inactive, Mdm2-MdmX inh 84, Shn3 inh set2 inactive, Mdm2-MdmX conf 81 and FLuc counter inactive.
Screening COc1ccc(C(CCNCc2ccc(OC(C)C)cc2)c2ccccc2OC)cc1 (stereo unspecified) returned Gli-Sufu block inactive, Beta apoptosis 76, PAX8 inh HTS inactive, CSC inhib 101, Mdm2-MdmX inh 87, Shn3 inh set2 89, Mdm2-MdmX conf inactive and FLuc counter 82.
`CCOC(=O)c1c(NC(=O)c2cccs2)sc2c1CCCC2` gave Gli-Sufu block inactive, Beta apoptosis inactive, CSC inhib inactive, Mdm2-MdmX inh inactive and Shn3 inh set2 inactive.
Cc1noc(C)c1NC(=O)Nc1cccc2c1O[C@@H](CN(C)S(=O)(=O)c1ccc(Cl)cc1)[C@H](C)CN([C@@H](C)CO)C2=O was read as PAX8 inh HTS inactive.
For CCC[C@@H](CN1CCC[C@H]1CN1C(N)=NC[C@@H]1Cc1ccccc1)N1C[C@@H](Cc2ccccc2)N(CCCC2CCCC2)C1=N the results were Gli-Sufu block inactive, Beta apoptosis inactive, CSC inhib inactive, Mdm2-MdmX inh inactive and Shn3 inh set2 inactive.
`O=S1(=O)c2ccc(Br)cc2N2CCC[C@@H]2CN1C1CC1` gave Gli-Sufu block inactive, PAX8 inh HTS inactive and Shn3 inh set2 inactive.
`Cc1ccc(C(=O)N/C(=C/c2ccc(-c3ccc([N+](=O)[O-])cc3)o2)C(=O)NCCCN(C)C)cc1` gave Gli-Sufu block inactive, PAX8 inh HTS inactive, CSC inhib inactive, Mdm2-MdmX inh 64, Shn3 inh set2 inactive and Mdm2-MdmX conf inactive.
`C[C@H](CO)N1C[C@H](C)[C@@H](CN(C)Cc2ccccc2)Oc2ccc(NC(=O)C3CCCCC3)cc2CC1=O` gave PAX8 inh HTS inactive.
For O=C(N/N=C/c1cccc([N+](=O)[O-])c1)c1cccc(Br)c1 the results were Gli-Sufu block inactive, Beta apoptosis inactive, PAX8 inh HTS inactive, CSC inhib inactive, Mdm2-MdmX inh inactive and Shn3 inh set2 inactive.
